Source: PubChem BioAssay AID720553 (National Center for Advancing Translational Sciences (NCATS), 2013)
The whole screen tested about 340,000 compounds, of which about 3,300 (0.97%) were called active. The list comes from a sample in which actives are over-represented; it also holds similar structures and randomly drawn compounds. Values without a mark were called inactive.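 How the source made its calls: active means maximum activity change below -70%; inconclusive means maximum activity change from -70% to -50%; inactive means maximum activity change above -50%.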
On the % scale 0 is the no-effect control and ±100 the full control effect.

What follows are molecules tested on Potassium voltage-gated channel subfamily H member 2, brain isoform KCNH2 3.1 (human) (assay: qHTS for Inhibitors of KCHN2 3.1: Mutant qHTS). Conditions: U2OS KCNH2 3.1, thallium flux FluxOr; hits give low values.
Method in brief: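 Thallium flux read-out: FluxOr dye with Red40 quencher in HBSS/HEPES, 45 min at RT. Rate constants from kinetic reads were normalized to positive and negative DMSO controls. Cells: U2OS virally expressing the 3.1 isoform.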
`Cc1cccc(C(=O)OCC(=O)Nc2sccc2C(N)=O)c1C` gave an activity change of 0.26%.
In the case of `Cc1noc(C)c1S(=O)(=O)N(C)C[C@H]1OCCCC[C@@H](C)Oc2ccc(NC(=O)CCCN(C)C)cc2C(=O)N([C@H](C)CO)C[C@@H]1C`, the activity change is reported as 18.2%.
`Cc1ccc(/C=C/C(=O)Nc2cc(S(=O)(=O)N3CCCCCC3)ccc2OCC(F)(F)F)o1` was tested, and the activity change was -83.4% (active).
With `Cc1cc2c3ccccc3[nH]c(=O)n2n1` the activity change was -1.28%.
`CC(OC(=O)c1cccnc1Cl)C(=O)NC1CCCCC1` (centres undefined) was tested, and the activity change was 22.3%.
With `O=C(NCc1nnnn1-c1ccc(Cl)cc1)c1ccc([N+](=O)[O-])o1` the activity change was -3.24%.
`CN(Cc1c(F)cccc1Cl)C(=O)COC(=O)Cn1cnc2ccccc2c1=O` gave an activity change of 2.53%.
In the case of `COc1cccc(CNC(=O)CCC2CCCN(C(=O)c3ccoc3C)C2)c1` (centres undefined), the activity change is reported as -8.72%.
For `O=C(COc1ccc2c3c(c(=O)oc2c1)CCCC3)NCC(O)c1ccccc1` (centres undefined), the activity change was 10.4%.
With `COc1ccc(C(CCNCc2ccccc2F)c2ccc(F)cc2)cc1` (centres undefined) the activity change was -100% (active).
`CN(C)CCN(C(=O)CN1C(=O)c2ccccc2C1=O)c1nc2cc3c(cc2s1)OCCO3` gave an activity change of 4.48%.
`Cc1ccc(-c2ccc(CN3C(C(C)C)C(=O)N(Cc4cn(CCC5OCCCO5)nn4)CCS3(=O)=O)cc2)cc1` (centres undefined) showed an activity change of -5.44%.
`CCCCCCNC(=O)O[C@]12C[C@@H](C(=O)OC)[C@@H](C(=O)OC)C[C@@]1(O)CN(S(=O)(=O)c1ccc(C)cc1)C2` was tested, and the activity change was -9.12%.
In the case of `CSc1nnc(CNC(=O)c2ccccc2)n1-c1ccc(F)cc1`, the activity change is reported as -88.2% (active).
`CCOC(=O)CSc1nnc(CNC(=O)c2ccco2)n1-c1ccc(F)cc1` showed an activity change of -10.2%.
`O=C(COc1ccc([N+](=O)[O-])cc1Cl)Nc1ccc2[nH]c(=O)[nH]c2c1` was tested, and the activity change was -113% (active).
`N#Cc1cccc(NC(=O)CCC2CCCC2)c1` showed an activity change of -4.75%.
In the case of `Cc1ccc(NC(=O)COC(=O)CN2CCSC2=O)cc1F`, the activity change is reported as -8.22%.
`O=C(Nc1ccc(S(=O)(=O)N2CCCCCC2)cc1)c1c(F)cccc1F` was tested, and the activity change was -17.5%.
In the case of `C[C@H](NC(=O)c1nc[nH]c1C(=O)NCC(=O)OC(C)(C)C)C(=O)OCc1ccccc1`, the activity change is reported as -109% (active).
For `COc1ccc(-n2c(-c3ccc(Cl)cc3)n[nH]c2=S)c(OC)c1`, the activity change was -3.64%.
`O=C1[C@H]2[C@@H](c3ccc(Cl)cc3)N3C(=O)N(c4cccc(F)c4)C(=O)[C@@]3(Cc3ccccc3)[C@H]2C(=O)N1C1CCCCC1` was tested, and the activity change was -11.3%.
`Cc1ccc(C(c2nnnn2CS(=O)(=O)c2ccc(C)cc2)N2CCC(C(N)=O)CC2)cc1` (centres undefined) showed an activity change of 1.37%.
With `CCCCNC(=O)CSc1nc2n[nH]c(C)c2c(=N)n1-c1cccc(Cl)c1C` the activity change was -75.1% (active).
`Cc1ccc(C(=O)N2CCCc3ccccc32)c(Cl)c1` was tested, and the activity change was 1.37%.
Molecule `COc1cccc(N2CC(NS(=O)(=O)c3ccc(Cl)cc3)CC2=O)c1` (centres undefined) has an activity change of 25.6%.
`Cc1cc(=O)oc2cc(NC(=O)C(C)Oc3ccccc3)ccc12` (centres undefined) gave an activity change of 16.9%.
With `O=C1OCCC1=COCCCCOC=C1CCOC1=O` the activity change was 5.66%.
`O=C(CN1CCSCC1)N/N=C/c1ccc(F)cc1` showed an activity change of 1.88%.
With `Cc1ccccc1-c1ccc2c(c1)O[C@@H](CN(C)Cc1ccc(C(=O)O)cc1)[C@@H](C)CN([C@H](C)CO)S2(=O)=O` the activity change was 16.7%.
`O=C(CCN1C(=O)c2ccccc2C1=O)Nc1cccc(F)c1` gave an activity change of 3.35%.
`CC(=O)Nc1ccc2c3c(ccc([N+](=O)[O-])c13)CC2` was tested, and the activity change was -19%.
In the case of `O=C(C1CCN(C2CCN(Cc3cccc4c3OCO4)CC2)CC1)N1CCOCC1`, the activity change is reported as 1.54%.
In the case of `O=C(c1ccc(OC2CCN(Cc3ccccn3)CC2)cc1)N1CCCCCC1`, the activity change is reported as 10%.
For `O=C(Nc1ccnn1C1CCN(Cc2cccc(OCCO)c2)CC1)C1CCCC1`, the activity change was 5.49%.
`Nc1nonc1-n1nnc(C(=O)N/N=C\c2ccncc2)c1CN1CCCCC1` gave an activity change of -0.869%.
`O=C(CN1CCN(C(=O)c2cccc(F)c2)CC1)Nc1ccccc1F` gave an activity change of -0.253%.
`CCOCCCN(C)C1CCN(C(=O)c2oc3ccccc3c2NC(=O)COc2cccc(C)c2)CC1` was tested, and the activity change was -107% (active).
For `CN1CCN(C2Cc3ccc(Cl)cc3Sc3ccc(F)cc32)CC1` (centres undefined), the activity change was -75.9% (active).
`CCCCC(=O)Nc1ccc(C(=O)Nc2cc(C(F)(F)F)ccc2Cl)cc1` was tested, and the activity change was -83.7% (active).
In the case of `C[C@H](CO)N1C[C@H](C)[C@@H](CN(C)S(=O)(=O)c2ccc(Oc3ccccc3)cc2)OCc2cn(nn2)CCCC1=O`, the activity change is reported as 2.39%.
`O=Nc1c(O)cc(O)c2ccccc12` gave an activity change of 4.37%.
With `COC(=O)[C@H]1C[C@H](OC(=O)NCc2ccccc2)[C@@]2(O)CN(S(=O)(=O)c3ccc(C)cc3)CC2[C@H]1C(=O)OC` (some centres undefined) the activity change was 2.28%.
`CCOC(=O)CC1C(=O)NCCN1C(=O)COc1ccc(Br)cc1C` (centres undefined) was tested, and the activity change was 3.78%.
With `Nc1nnc(SCC(=O)NCC(=O)Nc2ccc(F)c(F)c2F)s1` the activity change was -119% (active).
For `COc1ccccc1-n1c(SCC(=O)Nc2ccc(Cl)cc2)nc(O)c(Cc2ccccc2)c1=O`, the activity change was 4.83%.
`CCCN1Cc2cccc(C(=O)Nc3ccc(S(=O)(=O)N4CCCCCC4)cc3)c2C1=O` showed an activity change of -4.68%.
With `Cc1ccc(C(c2nnnn2CS(=O)(=O)c2ccc(C)cc2)N2CCC(C)CC2)cc1` (centres undefined) the activity change was -72.8% (active).
For `CC(Oc1ccc(Cl)cc1)C(=O)OCC(=O)Nc1ncc(Cl)cc1Cl` (centres undefined), the activity change was -101% (active).
Work on `COc1ccc(CN2C(=O)C(CC(=O)NCCCCc3ccccc3)CC(C(=O)N3CCOCC3)=C2C)cc1` (centres undefined) yielded an activity change of -14.3%.
For `Cc1ccc(C(=O)N/C(=C/C=C/c2ccccc2)C(=O)NCc2ccco2)cc1`, the activity change was -38.2%.
`COc1cc(C=NC2CCCCC2)ccc1O` was tested, and the activity change was -7.89%.
Work on `COc1ccc(CCNC(=O)COC(=O)C2CC2C)cc1` (centres undefined) yielded an activity change of 5.06%.
In the case of `CCn1c(CN2C(=O)CSc3ccccc32)n[nH]c1=S`, the activity change is reported as -86.9% (active).
`Cc1ccc2nc(-c3ccc(NC(=O)c4cccnc4)cc3)oc2c1` was tested, and the activity change was -11.7%.
`O=C(O)c1ccc(F)c(S(=O)(=O)Nc2ccccc2)c1` showed an activity change of -0.905%.
`Cc1ccc(OCc2nnc(SC3CCc4ccccc4C3=O)n2C)cc1` (centres undefined) was tested, and the activity change was -114% (active).
`O=C(NCCN1CCOCC1)/C(=C/c1ccc(F)cc1)NC(=O)c1ccccc1` gave an activity change of -9.2%.
`CCCn1c(C(Cc2ccccc2)NC(=O)COC)nc2ccccc21` (centres undefined) showed an activity change of -1.15%.
Work on `COc1cccc(CC2(CO)CCCN(Cc3nc(-c4cccs4)oc3C)C2)c1` (centres undefined) yielded an activity change of -14.6%.
`COc1ccccc1NC(=O)C1=C(C)Nc2nc3ccccc3n2C1c1cccs1` (centres undefined) was tested, and the activity change was 1.01%.
`CC1=C(C(=O)OC2CCCCC2)C(c2ccccc2F)NC(=O)N1` (centres undefined) gave an activity change of 8.03%.
`Cc1ccc(CN2CCC(n3nccc3NC(=O)CCCc3ccccc3)CC2)o1` gave an activity change of 3.89%.
In the case of `CC1(C)CN(Cc2cccnc2)C(=O)[C@H]1CC(=O)Nc1ccc(Br)cc1`, the activity change is reported as -12%.
